Source: PubChem
HCV inhibitor: inhibitors of hepatitis C virus infection | Potency, µM (highest dose often 41.8 µM), usual class: inhibitors | 340,000 compounds, 3.4% hits | Huh7.5.1 HCVcc-Cre infection, luciferase reporter, 44 h; active means well fitted inhibition curve with a large enough effect; inconclusive means small, poorly fitted or top-dose-only effect, or another doubt; inactive means no such curve, though single readings can be large or run the other way
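Cells seeded at 1,000/well and cultured 4 h, then compounds added followed by HCVcc-Cre virus (~0.5 moi). After 44 h further culture, luciferase substrate was added, plates held 15 min at room temperature, and luminescence read for 15 sec.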
FMDV antiviral: blocks foot and mouth disease virus; FMDV antiviral cell-based qHTS; AID 1159524; Potency, µM (doses to about 57.9 µM), usual class: inhibitors; 410,000 compounds, 1.2% hits; calls by dose curve; tested in HEK293T cells; further: read-out not given here; nearly all actives have a fitted effect of over 45% in size
LASV entry inh: Lassa virus entry inhibition. Lassa virus pseudotype entry inhibition, cell reporter. Potency, µM (highest dose often 37.9 µM), hits mostly inhibitors. 300,000 compounds, 1.2% hits. AID 540256; calls by dose curve; tested in HEK293 cells; further: nearly all actives have a fitted effect of over 50% in size
HCMV inh: human cytomegalovirus inhibition; HFF cells, HCMV-luciferase reporter, 72 h; hits give low values; activity change, negative = inhibition, % at 57.5 µM; 410,000 compounds, 4.5% hits; AID 1259415; in the data active means activity change below about -60%; inconclusive means no clear call, values can overlap the other calls; inactive means above about -39%
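Cell-based, HFFs, 1000 cells/well, 16 h 37C; cpds in DMSO + HCMV-luc, MOI 1 PFU/cell; 72 h 37C; OneGlo luminescence after 5 min RT; norm. to buffer vs Salinomycin 10uM.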
MARV entry inh: inhibitors of Marburg virus binding or cell entry. Marburg virus pseudotyped entry inhibition, cell reporter. 300,000 compounds, 1.8% hits. AID 540276. Potency, µM (series often up to 37.8 µM), actives largely listed as inhibitors; calls by dose curve; tested in HEK293 cells
Each line names hits and unclear results; the compound was inactive in the other large screens. Sampled rows, rich in hits. Any-hit rate of the full collection: about 7.9%.

Cc1cc(F)ccc1O[C@H]1C=C[C@@H](c2ccc3c(c2)OCO3)O[C@@H]1CO	none (no result: HCV inhibitor, FMDV antiviral, LASV entry inh, HCMV inh)
Cc1cc(O)c2c(c1O)C(=O)[C@]13C(=C2O)C(=O)[C@@H]2[C@@H](O)[C@H]1[C@@H]1[C@H](O)[C@H]3C(=O)C3=C(O)c4c(O)cc(C)c(O)c4C(=O)[C@]312	HCV inhibitor 5µM, FMDV antiviral inconclusive (no result: LASV entry inh, HCMV inh, MARV entry inh)
CCCNC(=O)c1nnc2n1CCN(C(=O)c1ccc3sccc3c1)C2	none (no result: HCV inhibitor, FMDV antiviral, LASV entry inh, MARV entry inh)
Cc1ccc(-c2c(NC(=O)C(C)C)n(C)c3ccccc3c2=O)cc1	HCV inhibitor 3.2µM
COC(=O)c1cc(CNC(=O)c2cccc3ccccc23)cc(NC(=O)c2ccccc2OC)c1	none (no result: HCV inhibitor, LASV entry inh, HCMV inh, MARV entry inh)
Cc1ccc(C(=O)N(Cc2cc3cc4c(cc3nc2N2CCOCC2)CCC4)CC2CCCO2)s1 (stereo not drawn)	none (no result: HCV inhibitor, LASV entry inh, HCMV inh, MARV entry inh)
O=C(COc1ccccc1Cl)Nc1nc(-c2ccncc2)cs1	HCV inhibitor 22.4µM, FMDV antiviral inconclusive, LASV entry inh inconclusive, MARV entry inh inconclusive
Cn1ncc(Cl)c1C(=O)NC(=S)Nc1sc2c(c1C#N)CCCCC2	HCMV inh -60
Nc1ncc(-c2ccccc2)c(-c2ccc(OCc3ccccc3)cc2O)n1	HCV inhibitor 1.8µM, LASV entry inh inconclusive, HCMV inh inconclusive
Cc1nc2c(ccc3nc(NC(=O)Cc4cccc5ccccc45)sc32)s1	HCV inhibitor inconclusive, FMDV antiviral inconclusive, LASV entry inh inconclusive
CC(C)NC(=O)c1csc(C(O)c2cccc(N(C)C)c2)n1 (stereo not drawn)	HCMV inh -75 (no result: HCV inhibitor, FMDV antiviral, LASV entry inh, MARV entry inh)
C=CC[C@H](CC(=O)N(CCO)Cc1ccccc1)C(=O)NC[C@@H](OC(=O)[C@@H](CC=C)Cc1ccc(F)cc1)c1ccccc1	HCV inhibitor 7.9µM, FMDV antiviral inconclusive (no result: LASV entry inh, MARV entry inh)
CCCN(CCC)S(=O)(=O)c1cc2c3c(c1)CCN3C(=O)CC2	none (no result: LASV entry inh, MARV entry inh)
COc1ccc(NC(=O)c2cc3ccccc3o2)c(OC)c1	none (no result: HCV inhibitor, MARV entry inh)
NC(=O)COC(=O)CN1C(=O)C2CCCCC2C1=O (stereo not drawn)	MARV entry inh inconclusive
CCOc1ccc(C2=CS/C(=C(\C#N)c3nnc4n3CCCCC4)N2CC)cc1	HCV inhibitor inconclusive, FMDV antiviral inconclusive, LASV entry inh inconclusive, HCMV inh -62.5, MARV entry inh inconclusive
CCN1CC(=O)Nc2cc(S(=O)(=O)N3CCOCC3)ccc21	HCMV inh -60
Oc1c(C(c2ccccc2)N2CCOCC2)sc2nc(-c3ccco3)nn12 (stereo not drawn)	HCMV inh inconclusive (no result: HCV inhibitor, MARV entry inh)
COCCCn1c(=N)c(C(=O)NCc2ccco2)cc2c(=O)n3ccccc3nc21	MARV entry inh 2.5µM (no result: HCV inhibitor)
N=C1Sc2ccccc2C2=NCCCN12	MARV entry inh 1.58µM (no result: HCV inhibitor, FMDV antiviral, LASV entry inh, HCMV inh)
CC(C)c1c(C(=O)NCC(C)(C)N2CCOCC2)cnn1-c1nccc(-c2ccccc2F)n1	none (no result: HCV inhibitor, LASV entry inh, HCMV inh, MARV entry inh)
Cc1ccc(NC(=O)N(C2CCCCC2)C(C)c2cccnc2)cc1C (stereo not drawn)	HCMV inh -68 (no result: LASV entry inh, MARV entry inh)
Cc1cc(C(=O)NCc2ccccc2)c2c(C)nn(-c3cccc(F)c3)c2n1	none (no result: HCV inhibitor, MARV entry inh)
COc1ccc(N(CC(=O)Nc2cc(C)ccc2C)S(=O)(=O)c2ccc(OC)c(OC)c2)cc1	FMDV antiviral inconclusive (no result: HCV inhibitor, MARV entry inh)
CC(C)Oc1cccc(C(=O)Nc2ccc(Br)cc2F)c1	HCV inhibitor inconclusive, LASV entry inh 2µM, MARV entry inh inconclusive
Cc1cc(=O)oc2cc(OCC(=O)N/N=C/c3ccccc3O)ccc12	none
CCOC(=O)Nc1ccc(S(=O)(=O)Nc2nc(C)cc(C)n2)cc1	MARV entry inh inconclusive
CN1C/C(=C/c2ccc(B(O)O)cc2)C(=O)/C(=C/c2ccc(B(O)O)cc2)C1	FMDV antiviral 28µM (no result: HCV inhibitor, LASV entry inh, HCMV inh, MARV entry inh)
CC1(C(=O)N2Cc3ccccc3C2)CCN1C(=O)C1(c2ccccc2)CC1 (stereo not drawn)	none (no result: HCV inhibitor, LASV entry inh, MARV entry inh)
CSc1ccc(/C=C(/Sc2nnc(-c3ccccc3)o2)C(=O)O)cc1	HCMV inh -68.6
CC(C)N1C/C(=C/c2ccsc2)C(=O)/C(=C/c2ccsc2)C1	HCV inhibitor inconclusive, FMDV antiviral 16µM, LASV entry inh 4µM, HCMV inh -85, MARV entry inh inconclusive
COc1cc(C2C(C#N)=C(N)Oc3c2ccc2ccccc32)ccc1OCC(=O)Nc1ccc(C)cc1 (stereo not drawn)	HCV inhibitor 2µM, FMDV antiviral inconclusive, LASV entry inh inconclusive, MARV entry inh inconclusive
Cc1ccc(N2C(=O)C(CC(=O)Nc3ccc(F)cc3)N(CCC3=CCCCC3)C2=O)cc1 (stereo not drawn)	LASV entry inh inconclusive, MARV entry inh inconclusive (no result: HCV inhibitor)
c1ccc(-c2csc3ncnc(NCC4COc5ccccc5O4)c23)cc1 (stereo not drawn)	HCV inhibitor 0.56µM, FMDV antiviral 28µM, LASV entry inh inconclusive, HCMV inh -88, MARV entry inh 2.2µM
CCN(CCCNC(=O)c1cc2c(-c3cccc(OC)c3)nn(C)c2s1)Cc1ccccc1	HCV inhibitor 11µM, LASV entry inh inconclusive, MARV entry inh inconclusive
Cc1ccc(S(=O)(=O)NCCc2nnc(SCc3cccnc3)n2C)cc1	none
CC(C)N1C/C(=C/c2cccnc2)C(=O)/C(=C/c2cccnc2)C1	HCV inhibitor inconclusive, FMDV antiviral 8.9µM, LASV entry inh 13µM, MARV entry inh 4.5µM
FC(F)(F)c1ccccc1-c1ccc2ncnc(NCc3cccs3)c2c1	none (no result: HCV inhibitor, LASV entry inh, HCMV inh, MARV entry inh)
COc1ccc(N(CC(=O)N/N=C/c2ccc(F)cc2)S(=O)(=O)c2ccccc2)cc1	LASV entry inh inconclusive, HCMV inh -69, MARV entry inh inconclusive
COc1ccc(CCn2c(C)nc3ccccc3c2=O)cc1OC	none (no result: LASV entry inh, MARV entry inh)
CCCCC[C@H](C)N1C[C@H](COCc2ccccc2)Oc2cc(N3CC[C@@H](N(C)C)C3)ccc2S1(=O)=O	HCMV inh -101 (no result: HCV inhibitor, LASV entry inh, MARV entry inh)
CCc1ccc2c(c1)NC(=O)C2(C)Cc1cccc(F)c1 (stereo not drawn)	HCMV inh inconclusive (no result: HCV inhibitor, LASV entry inh, MARV entry inh)
CC1(Cc2cc(Cl)ccc2C(F)(F)F)C(=O)Nc2cc(F)ccc21 (stereo not drawn)	none (no result: HCV inhibitor, LASV entry inh, HCMV inh, MARV entry inh)
COc1ccc(N(CC(=O)Nc2ccc(S(=O)(=O)N3CCOCC3)cc2)S(=O)(=O)c2ccccc2)cc1	HCV inhibitor 4µM, LASV entry inh inconclusive, MARV entry inh inconclusive
CCOc1ccccc1Oc1cn[nH]c1-c1ccc(O)cc1O	HCV inhibitor inconclusive, FMDV antiviral inconclusive, LASV entry inh inconclusive, HCMV inh -78, MARV entry inh inconclusive
C=C1N(S(=O)(=O)C(F)(F)F)CCC12CN(Cc1ccccc1)c1ccccc12 (stereo not drawn)	none (no result: HCV inhibitor, FMDV antiviral, LASV entry inh, MARV entry inh)
C=C(C)COc1ccc(-c2[nH]ncc2-c2ccc(OC)cc2)c(O)c1	HCMV inh -70 (no result: LASV entry inh, MARV entry inh)
OC1(c2cccnc2)CCN(Cc2ccc3c(c2)CN(Cc2cccc4nccnc24)CCO3)CC1	none (no result: HCV inhibitor, LASV entry inh, HCMV inh, MARV entry inh)
O=C(NCc1ccccc1Cl)c1ccc(S(=O)(=O)N2CCCC2)cc1	none
CCN(CC(=O)Nc1ccccc1OC)C(=O)c1ccc(NS(=O)(=O)c2ccc(C(C)=O)cc2)cc1	FMDV antiviral 158µM
CC(C)(C)OC(=O)N1CCN(C(=O)c2nc[nH]c2C(=O)N2CCN(c3ccccc3)CC2)CC1	none (no result: LASV entry inh, MARV entry inh)
